Values joined by “and” are separate entries in the source; they are usually repeats but may differ in a detail not shown here. Equal values may be shown once. The campaign covered roughly 5,500 compounds. About 2,000 (36%) were called active. Another 18% or so got no clear call; they are omitted. Rule as the data show it: active = normalized growth mostly below about 0.91 (no sharp cut-off); inconclusive = no clear call, values can overlap the other calls; inactive = mostly above about 0.92. This is one part of the list.
Assay: chemical genetic growth profiling, strain panel (AID 1159580);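 also: tested at 20 µM; growth read once vehicle control cultures reached saturation at 30 °C; 1 = growth at the plate median or of vehicle wells; lower values mean less growth of the strain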
Details: S. cerevisiae deletion strains, growth OD

Measured: normalized growth

C[C@@H]1O[C@@H](O[C@H]2C[C@@H](O)[C@]3(CO)C4C(CC[C@]3(O)C2)[C@@]2(O)CC[C@H](C3=CC(=O)OC3)[C@@]2(C)C[C@H]4O)[C@H](O)[C@H](O)[C@H]1O (some centres not stated)
inactive: locus YAL021C, strain ccr4, active compounds read low 1.01 | locus YAL026C, strain drs2, active compounds read low 1.02 | locus YAL030W, strain snc1, active compounds read low 1.03 | locus YBL061C, strain skt5, active compounds read low 1.02 | locus YBR009C, strain hhf1, active compounds read low 1.04 | locus YBR021W, strain FUR4, active compounds read low 1.05 | locus YBR023C, strain chs3, active compounds read low 1.03 | locus YBR171W, strain sec66, active compounds read low 1.04 | locus YBR229C, strain ROT2, active compounds read low 1.02 | locus YBR231C, strain swc5, active compounds read low 1.01 | locus YBR279W, strain paf1, active compounds read low 1.02 | locus YCL011C, strain gbp2, active compounds read low 1.02 | locus YCL016C, strain dcc1, active compounds read low 1.04 | locus YCL029C, strain bik1, active compounds read low 0.99 | locus YCL061C, strain MRC1, active compounds read low 1.01 | locus YCL069W, strain vba3, active compounds read low 1.03 | locus YCR088W, strain abp1, active compounds read low 1.02 | locus YDL005C, strain med2, active compounds read low 1.02 | locus YDL035C, strain GPR1, active compounds read low 1.05 | locus YDL040C, strain nat1, active compounds read low 1.02 | locus YDL074C, strain BRE1, active compounds read low 1.04 | locus YDL101C, strain DUN1, active compounds read low 1.02 | locus YDL185W, strain tfp1, active compounds read low 1 | locus YDL192W, strain arf1, active compounds read low 0.994 | locus YDR001C, strain nth1, active compounds read low 1.02 | locus YDR069C, strain doa4, active compounds read low 0.997 | locus YDR101C, strain arx1, active compounds read low 0.994 | locus YDR137W, strain rgp1, active compounds read low 1.02 | locus YDR159W, strain sac3, active compounds read low 1 | locus YDR162C, strain NBP2, active compounds read low 1.03 | locus YDR195W, strain ref2 1.01 | locus YDR297W, strain sur2, active compounds read low 1.02 | locus YDR318W, strain mcm21, active compounds read low 0.998 | locus YDR334W, strain swr1, active compounds read low 1.03 | locus YDR335W, strain msn5, active compounds read low 1.03 | locus YDR388W, active compounds read low 0.992 | locus YDR392W, strain spt3, active compounds read low 0.981 | locus YDR502C, strain sam2, active compounds read low 0.989 | locus YEL003W, strain gim4, active compounds read low 1.03 | locus YEL037C, strain rad23, active compounds read low 1.03 | locus YEL061C, strain CIN8 (second series), active compounds read low 1.03 | locus YEL061C, strain CIN8, active compounds read low 1.02 | locus YER015W, strain faa2, active compounds read low 1.02 | locus YER016W, strain bim1, active compounds read low 1.01 | locus YER110C, active compounds read low 0.985 | locus YER111C, strain swi4, active compounds read low 1.02 | locus YER155C, strain BEM2 (second series), active compounds read low 1.01 | locus YER155C, strain BEM2, active compounds read low 1.01 | locus YER167W, strain BCK2, active compounds read low 1.03 | locus YFR010W, strain ubp6, active compounds read low 1.03 | locus YGL078C, strain dbp3, active compounds read low 0.992 | locus YGL086W, strain mad1, active compounds read low 0.996 | locus YGL167C, strain pmr1, active compounds read low 1.03 | locus YGL173C, strain kem1, active compounds read low 1.02 | locus YGL227W, strain vid30, active compounds read low 1.03 | locus YGL240W, strain doc1, active compounds read low 0.997 | locus YGL248W, strain PDE1, active compounds read low 1.02 | locus YGL253W, strain hxk2, active compounds read low 1.01 | locus YGR135W, strain pre9, active compounds read low 1.01 | locus YGR252W, strain gcn5, active compounds read low 0.98 | locus YHR013C, strain ard1, active compounds read low 1.04 | locus YHR027C, strain rpn1, active compounds read low 1.02 | locus YHR030C, strain SLT2, active compounds read low 1.02 | locus YHR079C, strain IRE1 (second series), active compounds read low 0.987 | locus YHR079C, strain IRE1, active compounds read low 1.02 | locus YHR094C, strain hxt1, active compounds read low 0.983 | locus YHR129C, strain ARP1, active compounds read low 1.02 | locus YHR142W, strain chs7, active compounds read low 1.04 | locus YHR200W, strain rpn10, active compounds read low 0.999 | locus YIL066C, strain RNR3, active compounds read low 1.05 | locus YIL073C, strain SPO22, active compounds read low 0.981 | locus YIL125W, strain kgd1, active compounds read low 0.994 | locus YIR030C, strain dcg1, active compounds read low 0.991 | locus YJL092W, strain hpr5, active compounds read low 1.02 | locus YJL095W, strain BCK1 (second series), active compounds read low 1.05 | locus YJL095W, strain BCK1, active compounds read low 1.03 and 1.01 | locus YJL115W, strain asf1, active compounds read low 1.03 | locus YJL129C, strain trk1, active compounds read low 1.04 | locus YJL134W, strain LCB3, active compounds read low 1.01 | locus YJL154C, strain vps35, active compounds read low 1.02 | locus YJL164C, strain tpk1, active compounds read low 1.02 | locus YJL166W, strain qcr8, active compounds read low 1.01 | locus YJL168C, strain set2, active compounds read low 0.987 | locus YJL187C, strain SWE1 (second series), active compounds read low 1.03 | locus YJL187C, strain SWE1, active compounds read low 1.02 | locus YJR043C, strain POL32, active compounds read low 1.05 | locus YJR066W, strain TOR1, active compounds read low 0.989

Source: PubChem BioAssay AID1159580 (chemical genetic matrix, 2015)
